Screening results (PubChem)
tim23-1 inh – inhibits growth of tim23-1 mutant yeast; hit rate 1.3% among 330,000; inhibition, % at 20 µM; S. cerevisiae tim23-1 growth, BacTiter-Glo luminescence, 24 h;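 active = growth inhibition of the mutant yeast at or above 50%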;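 note: temperature-sensitive mutant grown at 25 °C; plate controls were DMSO-treated mutant yeast for no effect and medium wells lacking yeast for full effect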
NALP3 yeast inh – inhibitors of NALP3 inflammasome in yeast. Yeast reconstituted NLRP3/ASC/caspase-1, beta-gal luminescence, 24 h. inhibition, % at 10 µM. hit rate 0.39% among 330,000;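 active = inhibition of 50% or more; inactive = inhibition below 50%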;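 note: plate controls were induced DMSO wells for no effect and uninduced yeast grown without galactose for full effect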
TIM10 inh – growth inhibitors of TIM10 yeast strain; S. cerevisiae TIM10 strain growth, BacTiter-Glo luminescence, 24 h; inhibition, % at 10 µM; hit rate 1.4% among 330,000; AID 463195;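 active = inhibition of 40% or more at the single tested concentration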;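 note: wild-type TIM10 isogenic control strain grown at permissive 25 °C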
PfHsp90 set2 – growth inhibition of yeast expressing Plasmodium Hsp90. inhibition, % at 9.4 µM. hit rate 0.32% among 310,000. S. cerevisiae expressing PfHsp90, BacTiter-Glo ATP, 48 h; yeast lacking PDR1 and PDR3 efflux regulators;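 active = every replicate shows inhibition above about 80%, whatever the replicate mean, limit read from the data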;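 note: 0% = DMSO neutral controls and 100% = 20 µM radicicol positive controls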
tim10-1 inh – growth inhibitors of tim10-1 mutant yeast; S. cerevisiae tim10-1 ts strain growth, BacTiter-Glo, 24 h; inhibition, % at 20 µM; hit rate 2.2% among 330,000; AID 463190;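 active = inhibition of at least 40%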;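 note: mutant grown at 25 °C; 0% = DMSO wells with yeast and 100% = wells holding no yeast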
SKKanGAS inh – SKKanGAS growth inhibition; S. pyogenes SKKanGAS, kanamycin growth, BacTiter-Glo, 6 h; AID 1662; hit rate 1.3% among 300,000; inhibition, % at 7.5 µM;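 active = mean replicate score, as percent of positive control median, at least 50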;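 note: strain carries kanamycin resistance gene driven by streptokinase promoter and grows in 40 µg/ml kanamycin; loss of luminescence reflects streptokinase promoter inhibition or plain growth inhibition; 0% = median of DMSO wells and 100% = positive control at its reference dose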
tim23-1 conf – tim23-1 yeast growth inhibition, confirmed; hit rate 83% among 4,400; shares compounds with tim23-1 inh; inhibition, % at 20 µM; S. cerevisiae tim23-1 growth, BacTiter-Glo luminescence, 24 h; AID 463218;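 active = inhibition above about 39% in either of two replicate wells at 20 µM, limit read from the data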;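 note: temperature-sensitive tim23-1 mutant grown at 25 °C; 0% = DMSO wells with yeast and 100% = medium wells without yeast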
Starred values were filed as active, the others as inactive; · = no result shown; ! = not confirmed by another sample. Shown are actives, neighbours in structure and some others; about 4.6% of the full set was active somewhere.

SMILES	tim23-1 inh	NALP3 yeast inh	TIM10 inh	PfHsp90 set2	tim10-1 inh	SKKanGAS inh	tim23-1 conf
O=C(c1ccc2ccccc2n1)N1CCN(S(=O)(=O)c2ccc(Cl)cc2)CC1	50*	15	22	·	27	·	36
O=C(Nc1ccc(Br)c(Cl)c1)c1ccco1	62*	12	36	-7	28	-5	72*
COc1c(Cl)cc(Cl)cc1C(=O)Nc1ccc(NC(C)=O)cc1	45	35	27	11	28	-3	·
COC(=O)c1c(C)cc(O)c(C=O)c1O	56*	8	0	0	9	1	45*
CCCN(C(=O)c1cc(C)ccc1C)c1c(N)n(Cc2ccccc2)c(=O)[nH]c1=O	10	-1	12	15	8	·	·
Fc1ccc(/C=N/n2c(C3CCCCC3)n[nH]c2=S)cc1	71*	22	34	-4	35	1	32
COc1ccccc1OCC(=O)NNC(=O)c1ccc2c(=O)n3c(nc2c1)CCC3	2	16	1	16	-4	-15	·
N#Cc1ccsc1NC(=O)C1CCCN1S(=O)(=O)c1cccs1 (stereo unspecified)	16	15	6	·	8	1	·
CCCC(=O)NC(c1ccccc1)c1ccc2cccnc2c1O (stereo unspecified)	58*	11	-8	113*	26	22	60*
CCc1nc(Nc2cccc(O)c2)c2oc3ccccc3c2n1	60*	16	29	5	9	10	46*
Oc1ccc(N=C/C=C/c2ccc(Br)cc2)cc1-c1nc2ccccc2s1	64*	25	30	·	23	20	44*
CC1(C)CC(=O)C(N=Nc2cccnc2)=C(O)C1	52*	-13	5	17	8	-12	23
COc1ccc(C2=NNC(c3cccs3)=Nc3ccc(OC)cc32)cc1	60*	8	37	1	25	17	61*
CCN=C1S/C(=C\c2cn(C(C)=O)nc2-c2ccccc2)C(=O)N1CC	53*	6	29	·	28	4	48*
Cc1cc(C(=O)c2ccccc2)c(NC(=O)CCl)s1	55*	-15	40	-5	31	-2	38
COc1ccc(NC(=O)c2ccc([N+](=O)[O-])s2)c([N+](=O)[O-])c1	11	16	15	-6	6	-1	·
N#C/C(=C\c1cccc(O)c1)c1nc2ccccc2o1	45	19	40	2	23	-3	·
Cc1ccc2nc(/C(C#N)=C/c3ccc(-c4ccccc4C(=O)O)o3)[nH]c2c1	14	11	2	-7	9	14	·
O=C(CNC(=O)c1ccccc1C(F)(F)F)N/N=C/c1cccs1	11	-2	9	4	25	-7	·
CC(C)CC(=O)Nc1ccccc1N1CCN(C(=O)c2ccccc2)CC1	76*	11	4	-1	13	14	7
Cc1nc(NCc2ccccn2)c2ccccc2n1	3	4	-14	-3	-15	-1	·
CSc1nc2ccc(NS(=O)(=O)c3ccc(Br)s3)cc2s1	61*	18	28	-9	29	7	62*
CCCCCCCCCCCCCCCC(O)C(N)CO (stereo unspecified)	52*	41	11	22	23	75*	44*
COc1ccc(CC(=O)NNC(=O)COc2ccc(Cl)cc2C)cc1S(=O)(=O)N1CCOCC1	-13	15	0	-18	-3	·	·
O=C1N[C@@H](Cc2ccccc2)C(=O)N2[C@H]1C[C@]1(Br)c3ccccc3N(S(=O)(=O)c3ccc(F)cc3)[C@H]21	9	17	11	-3	16	-6	·
SMILES	tim23-1 inh	NALP3 yeast inh	TIM10 inh	PfHsp90 set2	tim10-1 inh	SKKanGAS inh	tim23-1 conf
COc1cc(NC(=O)Cc2ccc(S(=O)(=O)N3CCOCC3)s2)c(OC)cc1Cl	24	-10	13	16	30	1	·
Cc1cc(/C(N)=N/OC(=O)Nc2ccc(Cl)cc2)no1	12	1	15	9	8	-2	·
O=C(COC(=O)COc1ccc(Cl)cc1)NCCCc1ccccc1	16	18	3	-8	2	·	·
CC1(c2nnc(-c3ccncc3)o2)CC(c2c(Cl)cccc2Cl)=NO1 (stereo unspecified)	1	14	-34	·	-18	-6	·
Brc1cc2c(cc1Br)OCCOCCOCCO2	20	20	-11	4	-7	8	·
CCC(CC)C(=O)Nc1c(C(=O)N2CCN(c3ccccc3)CC2)oc2ccccc12	51*	7	28	-3	39	9	42*
O=C(O)c1ccc(-c2nnc(-c3ccccc3)o2)cc1	15	-2	15	39	10	31	·
c1ccc2c3c([nH]c2c1)-c1[nH]ncc1CC3	61*	24	3	-1	13	-8	38
CN(/N=C\c1ccc(O)c(O)c1)c1nc(-c2ccccc2)cc(-c2ccccc2)n1	55*	7	9	22	33	13	41*
CCn1c(/C=N/c2nc3ccccc3n2C)nc2ccccc21	56*	-8	18	5	31	-4	42*
C=CCS/C(N)=N\N=C\c1cc(Br)cc([N+](=O)[O-])c1O	55*	31	17	-32	11	31	44*
Cc1ccc(OC(C)C(=O)N/N=C/c2ccccn2)cc1 (stereo unspecified)	10	-4	8	11	18	-7	·
CCCC(CCC)c1nnc(NC(=O)c2ccco2)s1	62*	14	32	-12	39	-4	64*
OCCOCCN1CCN(C(=S)Nc2ccccc2)CC1	-6	18	-5	-1	-7	4	·
COc1ccc(-c2c(C#N)c(N)nc3c2CCc2ccccc2-3)cc1OC	51*	5	29	·	40	20	34
COc1cccc(C(=O)Nc2cccc(-c3ccccc3)c2)c1	55*	28	25	-13	32	-6	49*
CCOC(=O)c1cnc2ccc(OC)cc2c1NCc1ccccc1	38	4	36	-5	30	-3	·
O=C(CCc1ccccc1)Oc1ccccc1[N+](=O)[O-]	57*	7	36	·	30	-8	67*
Cc1cccc(Cn2nc(C)cc2NC(=O)CCCn2ccc([N+](=O)[O-])n2)c1	10	-9	22	·	31	3	·
CN(C)/C=C1\N=C(c2ccc(Cl)cc2Cl)OC1=O	4	39	-14	-6	27	-11	·
COC(=O)c1c(-c2ccc(S(C)(=O)=O)cc2)sc2ccc(OC)cc12	52*	20	12	·	19	·	43*
Nc1ccccc1C(=O)NNC1=C(C(=O)C(F)(F)F)CCC1	2	1	-5	3	13	-2	·
